From patent publication US20040171041, “Preparation and use of single-stranded transcription substrates for synthesis of transcription products corresponding to target sequences” (published 2004) come the findings set out here.

The target in this assay is T1, mini-vRNAP (N4 virion RNA polymerase transcriptionally active domain, His-tagged) (Bacteriophage N4, UniProt Q859P9 SEQ:38-1143).
T1 sequence: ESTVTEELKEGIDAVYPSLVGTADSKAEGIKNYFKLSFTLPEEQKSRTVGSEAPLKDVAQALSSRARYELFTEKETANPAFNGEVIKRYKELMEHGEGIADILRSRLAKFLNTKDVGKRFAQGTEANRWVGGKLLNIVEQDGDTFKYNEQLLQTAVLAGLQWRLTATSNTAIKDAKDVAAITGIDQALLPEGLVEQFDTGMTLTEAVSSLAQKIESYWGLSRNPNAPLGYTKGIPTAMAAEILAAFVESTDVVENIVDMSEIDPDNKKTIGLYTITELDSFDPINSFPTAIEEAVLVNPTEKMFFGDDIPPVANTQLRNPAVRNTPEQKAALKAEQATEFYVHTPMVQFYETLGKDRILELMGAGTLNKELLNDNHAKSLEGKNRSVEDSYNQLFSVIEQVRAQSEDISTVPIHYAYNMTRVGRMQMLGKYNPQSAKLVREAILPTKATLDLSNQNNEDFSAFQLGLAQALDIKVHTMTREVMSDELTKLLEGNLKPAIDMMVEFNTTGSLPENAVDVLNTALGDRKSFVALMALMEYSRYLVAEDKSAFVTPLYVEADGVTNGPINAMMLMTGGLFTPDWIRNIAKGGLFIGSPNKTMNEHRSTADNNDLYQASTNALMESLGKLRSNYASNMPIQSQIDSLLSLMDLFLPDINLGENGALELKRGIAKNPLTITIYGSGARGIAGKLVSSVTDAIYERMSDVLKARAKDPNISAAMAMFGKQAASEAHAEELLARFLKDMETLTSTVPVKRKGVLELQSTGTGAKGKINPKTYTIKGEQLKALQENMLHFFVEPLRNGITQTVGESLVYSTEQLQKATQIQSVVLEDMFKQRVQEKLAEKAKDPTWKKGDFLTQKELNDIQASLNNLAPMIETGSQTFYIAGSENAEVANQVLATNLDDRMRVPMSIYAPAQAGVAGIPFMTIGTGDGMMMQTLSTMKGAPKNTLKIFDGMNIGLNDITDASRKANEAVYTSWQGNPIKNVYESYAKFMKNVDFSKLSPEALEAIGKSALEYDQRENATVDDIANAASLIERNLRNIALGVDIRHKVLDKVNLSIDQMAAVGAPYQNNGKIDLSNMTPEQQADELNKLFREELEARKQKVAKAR
The experiment in a line: filter; further one order of magnitude reduction versus -2 pairing. The following applies: tags: N-terminal His6 (pBAD B leader); hairpin, extended stem; ssDNA; [NONE]. From the text:
To study the sequence determinants of promoter binding, 20 base-long promoter oligonucleotides, containing the wild-type vRNAP promoter P2 sequence and substituted at every position with a single 5-Iodo-dU, were used. Whenever substitutions were made in the stem, the corresponding pairing base was changed to A. These oligonucleotides were ³²P end-labeled and used to determine the enzyme's affinity for promoter DNAs by a filter binding assay and the ability to crosslink to mini-vRNAP upon UV irradiation at 320 nm.
The effect of changes in the stem length of the hairpin on the ability of mini-vRNAP to bind P2 promoter DNA was analyzed. […] The stem can be shortened by two base pairs without change in the binding affinity. […] No binding is observed if one more nucleotide is removed and the loop cannot form.
The sequence TCCAAAAGAAGCGGAGCTTCTTTTG showed a binding signal of approximately 1000 fold lower affinity.
